Experimental data published in PubChem BioAssay AID743293 (Broad Institute, 2014).
Results with a measured potency or affinity are listed apart. Calls of active or inactive are those of the source.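 Rule for the calls: active = compounds lowering fluorescence with a fitted half-maximal concentration at or below a set limit tied to top dose; inconclusive = flat curve with 30 to 70% inhibition, or poor fit; inactive = the rest.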

Molecular target: Caspase-9 (Homo sapiens) (UniProt P55211)
Assay: inhibitors of purified CASP9 protease – biochemical, fluorescence, plate reader, cherry-picked samples, selectivity assay for caspase-6 inhibitor project, dose response (AID 743293)
Conditions: purified caspase-9, Z-LEHD-R110 cleavage fluorescence; series mostly up to 35 µM

Chain of Caspase-9 (Homo sapiens) (P55211 whole entry, looked up): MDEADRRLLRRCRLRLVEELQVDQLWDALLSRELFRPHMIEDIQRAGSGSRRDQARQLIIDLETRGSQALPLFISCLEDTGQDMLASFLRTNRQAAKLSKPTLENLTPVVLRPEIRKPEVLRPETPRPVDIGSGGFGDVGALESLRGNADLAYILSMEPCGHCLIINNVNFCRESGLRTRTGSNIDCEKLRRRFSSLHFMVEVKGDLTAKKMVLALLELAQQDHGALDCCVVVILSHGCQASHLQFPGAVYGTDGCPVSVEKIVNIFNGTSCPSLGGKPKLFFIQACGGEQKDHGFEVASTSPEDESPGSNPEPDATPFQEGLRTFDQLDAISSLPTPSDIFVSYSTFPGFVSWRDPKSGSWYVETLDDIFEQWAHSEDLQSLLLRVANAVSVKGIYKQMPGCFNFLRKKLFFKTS

| Compound | outcome |
| --- | --- |
| CCOC(=O)[C@H](Cc1c[nH]c2ccccc12)NC(=O)CN=[N+]=[N-] | inactive |
| Oc1cc(O)cc(C=Cc2ccc(O)c(O)c2)c1 | inactive |
| Cc1cc(C=O)c(C)n1-c1cc(C(=O)O)cc(C(=O)O)c1 | inactive |
| COc1cc(-c2ccc(Nc3ccccc3C(=O)O)c(OC)c2)ccc1Nc1ccccc1C(=O)O | inactive |
| COc1cc(NCCCCC(C)N)c2nccc(C)c2c1 (centres undefined) | inactive |
| O=C(O)C1CCCCC1C(=O)Nc1cccc(Br)c1 (centres undefined) | inactive |
| Oc1cc2c(cc1O)[C@H]1c3ccc(O)c(O)c3OC[C@@]1(O)C2 | inactive |
| CCCCN(C(=O)c1cccc(-n2cccc2)c1)c1c(N)n(CCC)c(=O)[nH]c1=O | inactive |
| CCCN(C(=O)c1cccc(-n2cccc2)c1)c1c(N)n(Cc2ccccc2)c(=O)[nH]c1=O | inactive |
| Cc1[nH]nc(S(=O)CC(=O)O)c1[N+](=O)[O-] (centres undefined) | inactive |
| O=c1c(CO)cc(CO)cc(CO)c1O | inactive |
| O=C(Nc1ccc2nc3n(c(=O)c2c1)CCCCC3)c1c(F)ccc([N+](=O)[O-])c1F | inactive |
| Cn1cnnc1SCC(=O)Nc1ncc([N+](=O)[O-])s1 | inactive |
| O=C(O)CC(CCc1ccccc1)OC1OC(CO)C(O)C(O)C1O (centres undefined) | inactive |
| CN(CC(=O)Nc1c(Cl)cccc1Cl)C(=O)c1cccc(-n2cccc2)c1 | inactive |
| Cc1c(CCC(=O)O)c(=O)oc2c(C)c(OCc3ccccc3Cl)ccc12 | inactive |
| Cc1oc2c(cc(NS(=O)(=O)c3ccc(C(C)C)cc3)c3ccccc32)c1C(=O)O | inactive |
| Cc1ccc(S(=O)(=O)Nc2csc(C)c2C(=O)O)cc1 | inactive |
| O=C(c1cccc(-n2cccc2)c1)N1CCN(S(=O)(=O)c2ccccc2)CC1 | inactive |
| O=c1oc(-c2ccccc2)nc2sc3c(c12)CCC3 | inactive |
| Cc1cccc(NC(=O)CNC(=O)c2cccc(-n3cccc3)c2)c1C | inactive |
| Cc1cc(C=O)c(C)n1-c1ccc(Cl)c(C(=O)O)c1 | inactive |
| COc1ccc(C(=O)OCC(=O)Nc2ncc([N+](=O)[O-])s2)cc1OC | inactive |
| COc1ccc(NS(=O)(=O)c2ccc3c(c2)[C@H]2C=CC[C@H]2[C@@H](c2ccc(C(=O)O)cc2)N3)cc1 | inactive |
| Cc1ccc(S(=O)c2ccc([N+](=O)[O-])c3nonc23)cc1 (centres undefined) | inactive |
| [O-][n+]1onc2c1CCc1c-2nn(-c2ccccc2Cl)[n+]1[O-] | inactive |
| O=C(Nc1ccc(S(=O)(=O)Nc2cnc3ccccc3n2)cc1)c1ccc(Cl)c([N+](=O)[O-])c1 | inactive |
| CCOC(=O)c1sc2nc(OCCN3CCOCC3)cc(C)c2c1N | inactive |
| CC(CNc1ccccc1O)C(=O)O (centres undefined) | inactive |
